The text below walks through data of PubChem BioAssay AID1445 (SRMLSC, 2008).

The campaign covered roughly 220,000 compounds. About 910 (0.41%) were called active. The full list was thinned out, with actives kept by preference. Results with a measured potency or affinity are listed apart. A number with no mark means an inactive call.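 Rule for the calls: active = primary inhibition above the hit cutoff, then over 50% inhibition at one or more dose response concentrations (cut at about 23% in these data, passing the limit was not always enough); inconclusive = conflicting primary data, or primary hits not chosen for dose response; inactive = low primary inhibition, or under 50% at every dose.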

For this assay, the target named is Aminopeptidase N (Plasmodium falciparum (isolate 3D7)) (UniProt O96935). The assay can be described thus: malaria alanyl aminopeptidase activity blockers – biochemical, fluorogenic H-Leu-NHMec substrate, 1536-well (AID 1445).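 Note: plate controls were DMSO full reaction for no effect and no enzyme background for full effect.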 Particulars: recombinant M1AAP, H-Leu-NHMec fluorogenic kinetic assay; at 30 µM, active compounds read high unless noted.
Chain of Aminopeptidase N (Plasmodium falciparum (isolate 3D7)) (O96935 whole entry, looked up): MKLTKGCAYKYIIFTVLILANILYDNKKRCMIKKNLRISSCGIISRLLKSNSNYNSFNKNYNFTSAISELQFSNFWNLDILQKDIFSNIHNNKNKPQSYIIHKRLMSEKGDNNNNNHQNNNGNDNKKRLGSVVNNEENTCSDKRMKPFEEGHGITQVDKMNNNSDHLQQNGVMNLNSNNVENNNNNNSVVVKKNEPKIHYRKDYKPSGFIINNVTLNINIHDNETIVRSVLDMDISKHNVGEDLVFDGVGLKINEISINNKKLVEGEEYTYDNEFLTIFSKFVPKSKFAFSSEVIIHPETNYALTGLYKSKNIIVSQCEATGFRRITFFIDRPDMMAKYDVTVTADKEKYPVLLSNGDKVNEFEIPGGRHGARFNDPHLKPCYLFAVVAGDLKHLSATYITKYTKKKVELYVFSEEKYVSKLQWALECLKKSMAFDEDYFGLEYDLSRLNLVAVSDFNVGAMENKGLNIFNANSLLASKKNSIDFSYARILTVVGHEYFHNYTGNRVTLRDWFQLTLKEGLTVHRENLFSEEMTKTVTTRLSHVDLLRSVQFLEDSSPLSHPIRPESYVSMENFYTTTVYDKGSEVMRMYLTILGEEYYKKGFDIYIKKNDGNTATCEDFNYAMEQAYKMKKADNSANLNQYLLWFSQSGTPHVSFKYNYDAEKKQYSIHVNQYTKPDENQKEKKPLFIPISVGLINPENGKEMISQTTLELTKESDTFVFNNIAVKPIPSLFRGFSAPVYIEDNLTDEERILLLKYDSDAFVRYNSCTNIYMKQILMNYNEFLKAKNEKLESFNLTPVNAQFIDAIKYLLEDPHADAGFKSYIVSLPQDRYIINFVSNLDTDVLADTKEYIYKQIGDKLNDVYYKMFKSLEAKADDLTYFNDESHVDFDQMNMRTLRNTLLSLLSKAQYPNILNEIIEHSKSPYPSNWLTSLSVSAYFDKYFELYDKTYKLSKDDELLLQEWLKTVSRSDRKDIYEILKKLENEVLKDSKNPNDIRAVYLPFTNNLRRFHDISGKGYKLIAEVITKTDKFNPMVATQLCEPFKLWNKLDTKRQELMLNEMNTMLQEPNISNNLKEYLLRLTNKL
By inhibition is commonly meant the relative decrease from the control value, in per cent. `COc1cccc(N2C(=O)CC(N3CCN(CCN=CC4=C(O)CC(C)(C)CC4=O)CC3)C2=O)c1` (stereo unspecified): the inhibition is 5.88%.

As to `CCOc1cccc(OCCOCCn2cnc3ccccc3c2=O)c1`, the inhibition is 0.65%.

For `COc1ccc(/C=C/c2cc(C(F)(F)F)[nH]c(=O)n2)cc1OC`, the inhibition was 10.6%.

As for `CC(C)COc1ccc(C(=O)OCCN2CCOCC2)cc1`, the inhibition was 0.38%.

In the case of `CCCCc1cc(=O)oc2cc(O)ccc12`, the inhibition is 31.7%.

Turning to `Cc1ccc(O)c(-c2cc(C(=O)Nc3ccc(S(=O)(=O)Nc4nccc(C)n4)cc3)[nH]n2)c1`, the inhibition was 5.6%.

In the case of `Cc1cnc(NC(=O)c2sc3ccccc3c2Cl)s1`, the inhibition is 5.85%.

For the molecule `OCCNCCOc1ccccc1F`, the inhibition was 7.92%.

Take `Cc1coc2cc3oc(=O)c(Cc4ccccc4)c(C)c3cc12`: the inhibition was 16.1%.

As for `Cc1cccn2c(=O)c3cc(C(=O)NCc4ccco4)c(=N)n(C(C)C)c3nc12`, the inhibition is 18.3%.

As to `CCC(C)[C@H](NC(=O)NC1CC1)C(=O)O` (stereo partly specified), the inhibition was 5.68%.

For the molecule `CC1CCN(C(=O)C2CCN(S(=O)(=O)c3cc(Cl)ccc3Cl)CC2)CC1`, the inhibition is 0.81%.

Consider `Cc1cccc(S(=O)(=O)NNC(=O)c2cc(-c3ccc(F)cc3)nc3ccccc23)c1`, for which the inhibition was 15.2%.

Turning to `CC(C)(C)c1ccc(C(=O)/C=C2\NC(=O)CS2)cc1`, the inhibition is 7.72%.

Regarding `CCOC(=O)C1CCCN(CC(=O)c2c[nH]c3ccc(C)cc23)C1` (stereo unspecified), the inhibition was 5.27%.

As to `O=S(=O)(Nc1nc2ccccc2nc1Nc1ccc2c(c1)OCO2)c1ccccc1`, the inhibition was 33.5%.

Consider `NC(=O)N/N=C/c1ccccc1OC(=O)c1ccccc1Br`, for which the inhibition is 0.59%.

Turning to `CCc1cc2c(=O)c(-c3nc4ccccc4n3C)c(COCC(=O)O)oc2cc1O`, the inhibition is 6.97%.

On to `O=C(c1cccnc1)N1CCN(c2ccc([N+](=O)[O-])cc2Cl)CC1`, for which the inhibition was 7.28%.

Take `CC1(C)Nc2ccccc2C(=O)N1NC(=O)c1ccccc1`: the inhibition was 22.7%.

With `O=C(CSc1nc(-c2cccs2)cc(C(F)(F)F)n1)NCc1ccco1`, the inhibition was 8.47%.

As for `CCOC(=O)c1[nH]cnc1C(=O)Nc1ccc(C)cc1`, the inhibition was 2.53%.

`CO/N=C/C(=N\Nc1ccc(OC)cc1)C(=O)c1ccc(OC)cc1`: the inhibition is 12%.

Take `CCOc1ccccc1N(CC(=O)Nc1ccccc1C(=O)NCc1ccco1)S(C)(=O)=O`: the inhibition was 21%.

Consider `COc1nc(Nc2ccc([N+](=O)[O-])cc2)nc(NC2CCCCC2)n1`, for which the inhibition is 8.38%.

With `CCN1CCN(C(=O)C2CCN(Cc3cc(Cl)ccc3O)CC2)CC1`, the inhibition is 0.1%.

For `O=C(Nc1ccc2oc(-c3ccc(F)cc3)nc2c1)c1ccccc1F`, the inhibition is -4.88%.

Regarding `O=[N+]([O-])c1ccc2c(c1)oc1ccccc12`, the inhibition is -3.55%.

Turning to `CCOC(=O)C(=O)c1c(-c2ccc(C)cc2)nc2ccccn12`, the inhibition is 10.6%.

For the molecule `COC(=O)c1cccc(NC(=O)C2COc3ccccc3O2)c1C` (stereo unspecified), the inhibition was 3.13%.

Turning to `COC(=O)CN1C(=O)C2(C(C#N)=C(N)Oc3c2c(C)nn3-c2ccccc2)c2ccccc21` (stereo unspecified), the inhibition was 4.95%.

For the molecule `CCc1ccc2nc(N=C(N)N)nc(C)c2c1`, the inhibition was 5.85%.

As to `Cc1ccccc1C(=O)Nc1ccnc(-c2ccncc2)n1`, the inhibition was -1.17%.

For `CCc1nnc(NS(=O)(=O)c2ccc(NC(=O)/C=C/c3ccc(F)cc3)cc2)s1`, the inhibition was 3.37%.

With `CC(C)Cn1c(CN2C(=O)c3ccccc3C2=O)nc2ccccc2c1=O`, the inhibition was -3.16%.

In the case of `COc1ccccc1OCC(=O)N/N=C1\CCc2ccccc21`, the inhibition is -5.88%.

As to `Cc1oc2c(CN3CCOCC3)c(O)ccc2c(=O)c1-c1ccc(Cl)cc1`, the inhibition was 7.87%.

`CCCCn1c(SCC(=O)Nc2cc(C)on2)nc2ccsc2c1=O`: the inhibition is 0.46%.

Regarding `CCOc1ccc2ncc(S(=O)(=O)c3ccccc3)c(N3CCN(c4ccc(OC)cc4)CC3)c2c1`, the inhibition was 3.98%.

With `CCCOc1ccc(C2c3c(oc4ccccc4c3=O)C(=O)N2CCCN2CCOCC2)cc1` (stereo unspecified), the inhibition was 4.5%.

Regarding `COC(=O)N/N=C/c1cc([N+](=O)[O-])cc(Br)c1O`, the inhibition is 19.9%.

Consider `COC(=O)CSc1ncnc2scc(-c3ccccc3)c12`, for which the inhibition was 8.48%.

Take `COC(=O)Cc1cc(=O)oc2cc(OC)ccc12`: the inhibition is 1.65%.

On to `FC(F)(F)c1ccc(Oc2ccccc2Cl)nc1`, for which the inhibition was 2.42%.

For the molecule `CC(=O)Nc1sc(C)c(C)c1C(=O)Nc1ccc(C)cc1`, the inhibition is 10.1%.

Consider `CCOC(=O)c1sc2nc(C(C)C)c3c(c2c1N)CC(C)(C)OC3`, for which the inhibition was 22.1%.

Regarding `COc1ccc(OC)c(/C=C2\SC(=S)N(Cc3cccnc3)C2=O)c1`, the inhibition was -5.9%.

In the case of `O=C(c1nc2ccccn2c1CN1CCC(Cc2ccccc2)CC1)N1CCCC1`, the inhibition is 5.48%.

As for `CCC1=NN2C(=N)/C(=C/c3cc(C)n(Cc4ccccc4)c3C)C(=O)N=C2S1`, the inhibition is 1.28%.

On to `CC(=O)/C=C(\C)N=Nc1c(O)[nH]c2ccccc12`, for which the inhibition was 6.61%.

For the molecule `COc1ccccc1NC(=O)CSc1nnc(-c2ccoc2C)n1CCc1ccccc1`, the inhibition was 24.7% (active).

With `CC1CCc2nc3ccc(S(=O)(=O)N4CCC(C(=O)N5CCCCC5)CC4)cc3c(C(=O)O)c2C1` (stereo unspecified), the inhibition is 7.8%.

For `COc1ccc(NC(=O)c2ccc(-c3ccccc3Cl)o2)cc1`, the inhibition was 2.03%.

On to `O=C1Nc2ccccc2C1=Nc1ccc(S(=O)(=O)Nc2nccs2)cc1`, for which the inhibition was 9.76%.

On to `O=S(=O)(NC1CCCC1)c1ccc(S(=O)(=O)N2CCCN(Cc3ccccc3)C2)cc1`, for which the inhibition is 0.63%.

For `Cc1ccc(NC(=O)COC(=O)CNC(=O)c2ccc(C)s2)cc1`, the inhibition was 5.25%.

Turning to `CCN(Cc1ccncc1)C(=O)CCc1nnc(CCc2ccccc2OC)o1`, the inhibition is -2.71%.

With `CNC(=S)N/N=C/c1ccc(-c2ccc(Cl)c([N+](=O)[O-])c2)o1`, the inhibition was 3.04%.

Regarding `Cc1c(C)c2cc(Cl)c(O)c(CN(C)C)c2oc1=O`, the inhibition is 14.8%.

`COc1ccc(OC)c2c1sc(=NC(=O)C1CC1)n2C`: the inhibition was 2.25%.

Regarding `Oc1ccccc1N=Nc1nc(-c2ccccc2)c(-c2ccccc2)[nH]1`, the inhibition was -7.75%.
